Hit rate of the full screen: of about 69,000 compounds, about 8,600 (12%) showed an effect of 50% or more. Shown is part of a subset that was picked to be rich in strong results.
test system: Plasmodium berghei; experiment: Screen against P. berghei liver stage (PbLuc), transformed with Luciferase, at 10uM; assay type: functional, HepG2; conditions: tested at 10 uM

SMILES	INHIBITION
COCCC(=O)N1CCCC(CCC(=O)NCc2cccc(OC)c2)C1 (stereo not given)	9.52%
Cn1nccc1C1CCN(CC(=O)NCC2CC2)CC1	70.8%
Cc1ncccc1Oc1cncc(C2CCCN2Cc2cncn2C)n1 (stereo not given)	32.8%
CS(=O)(=O)N1CCc2ncc(CNC(=O)C3CCC3)n2CC1	-18.2%
CCS(=O)(=O)N1Cc2ccccc2CC1C(=O)OCc1cc(C)no1 (stereo not given)	60.2%
O=C(NCC1(c2ccc(F)cc2)CCCC1)N1CCOC(CO)C1 (stereo not given)	-14.3%
CN(Cc1nc(COc2ccccc2)no1)CC1Cc2ccccc2O1 (stereo not given)	8.07%
OC1CCCN(Cc2ccnc(-c3cccnc3)n2)C1 (stereo not given)	19.6%
CNC(=O)C1(CCCc2cnccn2)CCN1CCc1ccccc1 (stereo not given)	23.8%
COCC(=O)N1CCC(c2cc3nc(C)cc(C(F)(F)F)n3n2)CC1	20.15%
COc1cc(C2(C(=O)N3CCN(CC(C)(C)O)CC3)CC2)ccc1C	52.3%
CCCOc1ncccc1CNc1nnc(C)c(C)c1C#N	41.15%
O=C(c1ccco1)N1CCc2ncc(CN3CCOCC3)n2CC1	5.44%
CC1CCN(C(=O)CN2CC(c3nc(C4CC4)no3)C2)CC1	58.1%
CNC(=O)NC(=O)CN1CCc2c(Br)ccc(F)c2C1	-34.8%
CCN1CCC2(CC1)NC(=O)c1cc(Br)ccc1-n1nnnc12	33.3%
Cc1ccc(-c2nn(C)c(C(=O)O)c2Br)cc1	62.8%
CC(C)CO[C@@H]1CC[C@H]2[C@H]1OCCN2S(=O)(=O)C1CC1	28.3%
O=C(c1cnn(-c2ccccc2F)c1)N1CCN(CCO)CC1	-10.3%
CCOC(=O)N1CCN(c2nc(NC3CC3)c3ccccc3n2)CC1	52.3%
Cc1noc([C@@H]2C[C@H]3CN(CC4CCOCC4)C[C@H]3O2)n1	-7.7%
CCOC(=O)[C@H]1[C@@H](O)C(=O)N(C)C12CCN(C(=O)CC(C)C)CC2	22.2%
CCCS(=O)(=O)N1CCC(NC(=O)c2cc3ccccc3s2)CC1	67.1%
CNc1nccnc1C1CN(C(=O)c2cc[nH]n2)CCO1 (stereo not given)	-22.5%
Cc1ccc(-c2noc(CN3CC(n4cc(C)cn4)C3)n2)cc1	90.9%
Cc1ccc(C(=O)N2CCCC(N(C)C(=O)OC(C)(C)C)C2)o1 (stereo not given)	37.8%
O=C(O)c1nnn(-c2ccc(C(F)(F)F)cc2)c1-c1ccncc1	18.4%

SMILES	INHIBITION
CC[C@H](C)[C@H](N)C(=O)Nc1nc(-c2cnc(N(C)CCO)nc2)cs1	-37.5%
Cc1ccc2cc(C(=O)N3CCC(Nc4cccnn4)CC3)[nH]c2c1	21.6%
O=C(c1cnccn1)N1CCN(Cc2cscn2)CC1	25.85%
CCCc1cc(CN(C)C2CSCCSC2)n[nH]1	51.1%
CN1CCCC1CCn1ccnc1-c1nc2ccccc2[nH]1 (stereo not given)	53.9%
CNC(=O)c1cc(-c2ccccc2)nc2ncnn12	49%
O=C(CN1CCC[C@@H]1C(=O)O)NCCOc1cccc(C(F)(F)F)c1	-0.18%
C[C@@H]1CN(c2ccc(Cl)cn2)C[C@@]1(O)C1CC1	25.145%
Cc1cccn2cc(CN3CCC(N4CCN(C)C4=O)CC3)nc12	-1.85%
COCC(C)N(C)C(=O)NC1CCN(S(C)(=O)=O)CC1 (stereo not given)	36.2%
COC(=O)N1CCN(Cc2ccccc2C(C)(C)C#N)CC1	39.2%
CCc1nnc2n1CCN(C(=O)CCc1ccc(C)c(Cl)c1)C2	-27%
CCOc1ccc(C(=O)NCCCNc2ncccn2)cc1	41.5%
CC(C)OCCOCc1cccc(NC(=O)NCc2ccncc2)c1	-18.2%
C=C(C)Cn1c(=O)nc(N)c2c(-c3ccc(OC)cc3)csc21	33.2%
COc1ccc(CN(C(=O)C2CCCO2)c2ccncc2)cc1 (stereo not given)	27.5%
O=C(c1cc(C2CC2)[nH]n1)N1CCN(c2nccs2)CC1	6.02%
Cc1nnc(CN(C)CC(=O)NC(C)(C)c2ccc(F)cc2)n1C	10.1%
CC(O)(CNC(=O)NCCc1ccc2c(c1)CCO2)c1ccccc1 (stereo not given)	-5.57%
CC(=O)N1CCc2ncc(CNC(=O)C3CCC3)n2CC1	15.4%
CCc1nc(C2CCCN2Cc2nccn2Cc2ccccc2)no1 (stereo not given)	32%
COc1ccc2c(c1)NC(=O)C2OC(=O)CCc1ccc(F)cc1 (stereo not given)	14.9%
CO[C@@H]1CO[C@@]2(CCCN(C(=O)N3CCCC3)C2)C1	33.1%
COc1ccc2c(c1)C(C(=O)N(C)CCCc1nccn1C)CC(=O)N2 (stereo not given)	23%
CC1CCN(c2ccc(C(=O)N3CCCC3c3ccc[nH]3)cn2)CC1 (stereo not given)	27%
CCN(C(=O)CCc1ccccc1)C1CC(=O)NC1=O (stereo not given)	9.4%
Cc1cc(C2CCCN2Cc2nc3ccccc3o2)on1 (stereo not given)	-12.2%

SMILES	INHIBITION
CNC(=O)C1CC2(CCN(C(=O)c3csnn3)CC2)c2ccccc21 (stereo not given)	51.3%
Cc1cnn(CC2CCCN2Cc2noc(C3CC3)n2)c1 (stereo not given)	37.9%
Cc1nnc(N2CCNCC2)c(C(N)=O)c1C	41.5%
Cc1ccc(CN2C[C@@H]3CCCO[C@@H]3[C@H](N(C)Cc3ccco3)C2)s1	-15.1%
CN(CCn1cccn1)c1cc(C(F)(F)F)nc(-c2cccnc2)n1	3.67%
CCc1nnsc1C(=O)N1CCCC(n2ccnc2C(C)C)C1 (stereo not given)	53.9%
O=C(c1ccccc1F)N1C[C@@H]2COC[C@]2(COCc2cccnc2)C1	10%
OC(CN1CCC(c2ccn[nH]2)CC1)c1cccc(C(F)(F)F)c1 (stereo not given)	-33.9%
Cc1ccccc1-c1noc(-c2ccc(N(C)C3CCOCC3)nc2)n1	83.2%
O=C(O)CCc1cc2n(n1)CCN(Cc1ccc3[nH]ccc3c1)C2	-15.7%
CCOc1ccccc1N1CCN(CC2(O)CCCNC2)CC1 (stereo not given)	29.2%
Cc1cc(=O)[nH]c(-n2nc(C3CC3)cc2N)n1	68.9%
CC(C)CN1CC2(CCN(C(=O)C(O)c3cccc(Cl)c3)CC2)CC1=O (stereo not given)	-28.9%
CN1CCC(O)(CCNC(=O)[C@@]23CNC[C@@H]2CN(C2CCCC2)C3)CC1	62.9%
Nc1nc2c(c3c1C(=O)NC3=O)CCCC2	70.7%
NC(=O)c1cn[nH]c1NC(=O)c1ccc2c(c1)OCO2	-16.4%
CN(Cc1cccs1)c1nc2c(cnn2C(C)(C)C)c(=O)[nH]1	53.5%
Cc1ccnc(N2CCC(C(N)=O)CC2)n1	63.4%
Cc1nn(C)c(N2CCOCC2)c1CNCc1ccc(CO)c(F)c1	-35.7%
NC(=O)C1CCN(C(=O)NCCOc2ccc3c(c2)CCC3)CC1	5.45%
O=C(CN(C1=NCCCC1)c1ccccc1)c1ccccc1	-13.4%
O=c1cc(-c2ccc(F)cc2)nc2n1CCCCC2	7.25%
COc1cc(CNC(=O)Nc2nncs2)ccc1O	-73.6%
CCOc1ccc(CN[C@@H]2COC[C@H]2c2ccc(F)cc2)cc1	-16%
COCCN1CCN(Cc2nc3c(s2)CCCC3)[C@H]2CS(=O)(=O)C[C@H]21	-27.6%
O=C(CO)N1CCCC2(CCC(=O)N(CC3CC3)C2)C1 (stereo not given)	33%
COc1cccc(OC2CN(C(=O)CCn3cnc4ccccc43)C2)c1	70%

SMILES	INHIBITION
CCn1nc(C)c2nc(C(C)C)nc(NCC(C)C)c21	47.4%
CS(=O)(=O)N1CCO[C@@H]2CCN(Cc3ccncc3)CC[C@H]21	23.6%
Cc1cc(N2CCN(Cc3ccsc3)C(CCO)C2)nc(N)n1 (stereo not given)	50.5%
CC(C)c1cc(N[C@@H](CO)C(N)=O)n2nccc2n1	42.3%
COCCN1C(=O)C2(CCC(C(=O)Nc3ccc(F)cc3)CC2)N=C1C (stereo not given)	20.1%
CN(C)C[C@H]1OC[C@@H]2CCN(C(=O)Cc3cccs3)C[C@@H]21	13.7%
CN(Cc1ccc(Cl)s1)C(=O)COc1cccc(C(N)=O)c1	-19%
CNC(=O)CN1CCN(C(=O)c2ccn(C)c(=O)c2)CC1	-7.31%
CCC1COCCN1C(=O)NCc1nccn1CC(C)C (stereo not given)	8.59%
COc1ccccc1C(=O)N1CCN(C(=O)Cc2ccccn2)CC1	-36.1%
CN1CCC2(CC1)CC(NC(=O)c1csnn1)c1ccccc1O2 (stereo not given)	59.3%
Fc1cnc(N2CCCn3c(nnc3Cn3ccnc3)C2)nc1	-68%
N#Cc1cccc(CN2CC[C@@H]3CO[C@@H](CN4CCCC4)[C@@H]3C2)c1	23.3%
O=C(Nc1cnccn1)[C@H]1CC[C@@H]2[C@@H](CCN2Cc2ccoc2)O1	8.52%
CC(C)n1ncc2c1NC(=O)CSC2C(F)(F)F (stereo not given)	-38%
CC(C)C(C(=O)N1CCC2(CC1)CN(C)C(=O)O2)c1ccccc1 (stereo not given)	56.3%
Cc1nn(C)c2ncc(CN3CCN(c4ncccn4)CC3)cc12	7.3%
Cc1cc(C)nc(Nc2cccc(C3CCCN(CC4CC4)C3)n2)n1 (stereo not given)	47.2%
Cc1cc(C)nc(N2CCN(Cc3nccn3C)CC2)n1	7.52%
CCS(=O)(=O)N1CCN(C(C)c2ncc(-c3ccccc3)o2)CC1 (stereo not given)	12.9%
Cc1[nH]ccc1C(=O)Nc1cccc(CN2CCC(O)CC2)c1	-4.74%
COc1ccc(C(=O)Nc2c(C)nn(C(C)C)c2C)cc1	10%
O=C(Nc1cccnc1)NC(CCCO)c1ccccc1 (stereo not given)	14.1%
COc1cc(C(=O)Nc2nc(C)no2)cc(Cl)c1OC	77%
